# From PubChem BioAssay (NCATS)
# Records with an inconclusive call do not appear. Entries that show only a call come without a potency. Values without a mark were called inactive. Activity calls are given as the source filed them. Calls come from the whole dose curve; as a rule, active = well fitted curve in the direction sought with a large enough effect; inconclusive = small, poorly fitted or top-dose-only effect, or another doubt; inactive = no such curve, though single readings can be large; an effect the other way counts as inactive or inconclusive.
# Assays:
# [1] = molecular target: Rap guanine nucleotide exchange factor 3 (Homo sapiens) (UniProt O95398); experiment: Confirmatory qHTS for agonist of cAMP-regulated guanine nucleotide exchange factor 3 (EPAC1) (AID 1645881);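 note: EPAC1 catalysed release of BODIPY-GDP from Rap1B seen as fluorescence loss; nearly all actives have a fitted effect of over 75% in size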
# Chain of Rap guanine nucleotide exchange factor 3 (Homo sapiens) (O95398 whole entry, looked up): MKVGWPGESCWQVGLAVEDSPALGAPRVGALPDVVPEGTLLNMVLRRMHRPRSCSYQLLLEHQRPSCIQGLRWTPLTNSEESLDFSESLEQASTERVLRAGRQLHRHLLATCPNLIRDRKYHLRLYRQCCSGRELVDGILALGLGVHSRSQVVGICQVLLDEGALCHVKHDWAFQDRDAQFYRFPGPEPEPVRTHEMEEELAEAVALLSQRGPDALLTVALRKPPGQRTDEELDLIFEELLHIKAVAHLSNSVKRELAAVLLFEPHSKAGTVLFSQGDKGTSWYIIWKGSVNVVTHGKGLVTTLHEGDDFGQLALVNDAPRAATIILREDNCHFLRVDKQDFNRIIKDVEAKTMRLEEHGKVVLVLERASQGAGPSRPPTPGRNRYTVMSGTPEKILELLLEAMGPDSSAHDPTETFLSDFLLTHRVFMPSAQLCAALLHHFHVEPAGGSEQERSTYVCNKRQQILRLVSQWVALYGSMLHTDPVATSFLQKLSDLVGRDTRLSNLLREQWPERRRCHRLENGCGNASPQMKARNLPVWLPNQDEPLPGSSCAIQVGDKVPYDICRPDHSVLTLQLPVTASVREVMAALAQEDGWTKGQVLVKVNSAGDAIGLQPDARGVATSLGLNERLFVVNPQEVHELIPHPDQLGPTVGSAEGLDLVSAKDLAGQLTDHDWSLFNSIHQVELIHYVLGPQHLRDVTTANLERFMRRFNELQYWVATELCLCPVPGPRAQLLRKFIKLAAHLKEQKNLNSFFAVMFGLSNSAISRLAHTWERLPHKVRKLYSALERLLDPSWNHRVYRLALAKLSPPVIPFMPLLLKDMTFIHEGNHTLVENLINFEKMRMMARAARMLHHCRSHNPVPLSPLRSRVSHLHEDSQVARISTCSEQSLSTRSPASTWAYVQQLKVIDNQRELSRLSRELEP
# [2] = molecular target: Rap guanine nucleotide exchange factor 3 (Homo sapiens) (UniProt O95398); experiment: Counterscreen qHTS for antagonist of cAMP-regulated guanine nucleotide exchange factor 3 (EPAC1) (AID 1645888);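 note: fluorescence loss as bound BODIPY-GDP is released from Rap1B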
# Procedure, shortened: (§1)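 Rap1B-BODIPY-GDP 250 nM + GDP 50 uM; cpds 7-pt, final 9.74 nM–152 uM (activator mode) or from 7.32 nM upwards (inhibitor mode); RT; FI 480/540 nm at 5 and 30 min, then ± cAMP, reread.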
# [3] = molecular target: Rap guanine nucleotide exchange factor 3 (Homo sapiens) (UniProt O95398); experiment: Counterscreen qHTS for agonist of cAMP-regulated guanine nucleotide exchange factor 3 (EPAC1) (AID 1645889); note: nearly all actives have a fitted effect of over 40% in size; note: potency is the fitted concentration of half-maximal effect
# Procedure, shortened: as §1
# [4] = molecular target: Rap guanine nucleotide exchange factor 4 (Homo sapiens) (UniProt Q8WZA2); experiment: Confirmatory qHTS for agonist of cAMP-regulated guanine nucleotide exchange factor 4 (EPAC2) (AID 1645884);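 note: nucleotide exchange releases bodipy-GDP from Rap1 and this lowers its fluorescence; nearly all actives have a fitted effect of over 65% in size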; note: potency is the fitted concentration of half-maximal effect
# Chain of Rap guanine nucleotide exchange factor 4 (Homo sapiens) (Q8WZA2 whole entry, looked up): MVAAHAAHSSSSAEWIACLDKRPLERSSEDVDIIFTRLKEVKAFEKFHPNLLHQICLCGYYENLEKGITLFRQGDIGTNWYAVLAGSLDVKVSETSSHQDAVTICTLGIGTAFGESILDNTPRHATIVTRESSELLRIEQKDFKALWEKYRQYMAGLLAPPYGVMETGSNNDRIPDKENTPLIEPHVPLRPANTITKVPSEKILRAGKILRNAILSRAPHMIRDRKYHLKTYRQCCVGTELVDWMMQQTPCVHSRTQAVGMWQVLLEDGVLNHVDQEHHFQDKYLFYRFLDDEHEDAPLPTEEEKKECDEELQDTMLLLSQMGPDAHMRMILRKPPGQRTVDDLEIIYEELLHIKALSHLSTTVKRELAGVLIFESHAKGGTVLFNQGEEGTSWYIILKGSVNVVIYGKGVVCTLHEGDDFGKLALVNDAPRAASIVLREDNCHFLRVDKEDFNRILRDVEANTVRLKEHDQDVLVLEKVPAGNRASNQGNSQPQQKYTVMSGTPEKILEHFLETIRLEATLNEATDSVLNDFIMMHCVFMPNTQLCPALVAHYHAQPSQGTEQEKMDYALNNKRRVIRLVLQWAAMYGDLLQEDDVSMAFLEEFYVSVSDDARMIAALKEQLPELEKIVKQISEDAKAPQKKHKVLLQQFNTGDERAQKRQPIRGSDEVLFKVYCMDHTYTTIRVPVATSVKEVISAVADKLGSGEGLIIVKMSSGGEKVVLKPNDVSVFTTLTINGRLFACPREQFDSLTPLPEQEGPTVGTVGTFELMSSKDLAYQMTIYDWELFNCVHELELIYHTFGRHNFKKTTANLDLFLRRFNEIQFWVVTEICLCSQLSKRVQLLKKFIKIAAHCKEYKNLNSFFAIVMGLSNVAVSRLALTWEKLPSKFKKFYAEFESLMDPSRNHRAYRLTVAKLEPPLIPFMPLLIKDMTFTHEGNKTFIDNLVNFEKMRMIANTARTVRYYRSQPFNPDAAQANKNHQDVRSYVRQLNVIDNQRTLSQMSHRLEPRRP
# [5] = molecular target: Rap guanine nucleotide exchange factor 4 (Homo sapiens) (UniProt Q8WZA2); experiment: Confirmatory qHTS for antagonist of cAMP-regulated guanine nucleotide exchange factor 4 (EPAC2) (AID 1645885); note: nearly all actives have a fitted effect of over 25% in size; note: potency is the fitted concentration of half-maximal effect
# [6] = molecular target: Tumor susceptibility gene 101 protein (Homo sapiens) (UniProt Q99816); experiment: qHTS Assay for Iinhibitors of HIV-1 Budding by Blocking the Interaction of PTAP/TSG101: Hit Validation (AID 651600); note: nearly all actives have a fitted effect of over 70% in size; note: potency is the fitted concentration of half-maximal effect
# Chain of Tumor susceptibility gene 101 protein (Homo sapiens) (Q99816 whole entry, looked up): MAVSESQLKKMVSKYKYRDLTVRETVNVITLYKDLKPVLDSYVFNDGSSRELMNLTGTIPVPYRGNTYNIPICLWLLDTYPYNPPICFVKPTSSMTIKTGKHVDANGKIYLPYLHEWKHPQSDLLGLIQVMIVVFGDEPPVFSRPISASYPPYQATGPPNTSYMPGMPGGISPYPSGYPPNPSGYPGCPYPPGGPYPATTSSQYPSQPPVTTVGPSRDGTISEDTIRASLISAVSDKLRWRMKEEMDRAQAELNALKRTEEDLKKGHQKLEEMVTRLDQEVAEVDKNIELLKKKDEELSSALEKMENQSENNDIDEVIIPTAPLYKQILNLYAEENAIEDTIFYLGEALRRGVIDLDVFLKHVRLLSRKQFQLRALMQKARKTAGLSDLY
# Procedure, shortened: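 Measuring PTAP–Tsg101 interaction by FP: protein at 10 uM and fluorescent peptide at 50 nM (final), buffer 10 mM HEPES pH 7.5 with 0.15 M NaCl, 3 mM EDTA, 0.1 mM TCEP, 0.01% Tween 20; 20 min incubation, r.t.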
smiles,measurement,setting,value
C/[N+]([O-])=C/c1c(OCc2ccccc2)ccc2ccccc12,Potency,[1],inactive
same,Potency,[2],inactive
same,Potency,[3],inactive
COC(=O)c1ccc2nc(-c3ccco3)c(Cc3cccc(F)c3)n2c1,Potency,[1],inactive
same,Potency,[2],inactive
same,Potency,[3],inactive
COc1cccc(-c2coc3c(C)c4oc(=O)c(CCC(=O)O)c(C)c4cc23)c1,Potency,[1],inactive
same,Potency,[2],inactive
same,Potency,[3],inactive
O=C(COc1ccc(F)cc1Br)NCC1COc2ccccc2O1 (centres undefined),Potency,[1],inactive
same,Potency,[2],inactive
same,Potency,[3],inactive
CCC(=O)N(CCC(Cc1ccccc1)c1ccco1)Cc1ccco1 (centres undefined),Potency,[1],inactive
same,Potency,[2],inactive
same,Potency,[3],inactive
CCOC(=O)C1=C(c2ccccc2)c2ccccc2OC1C(=O)OCC (centres undefined),Potency,[1],inactive
same,"activity change, negative = inhibition",[2],-22.2% [at 30.8 µM]
same,activation,[3],24.5% [at 30.8 µM]
CCc1nc2c(OCc3ccc(C(F)(F)F)cc3)cccn2c1N(C)C(=O)C1CC1,Potency,[1],inactive
same,Potency,[3],inactive
Cc1ccccc1C1CC(=O)c2ccccc2C1C (centres undefined),Potency,[1],inactive
same,Potency,[2],inactive
same,Potency,[3],inactive
CCc1nnc(NS(=O)(=O)c2ccc(NC(=O)C(c3ccccc3)c3ccccc3)cc2)s1,Potency,[1],inactive
same,Potency,[2],inactive
COC(=O)c1ccc2nc(-c3ccc(C)cc3)c(Cc3ccsc3)n2c1,Potency,[1],inactive
same,"activity change, negative = inhibition",[2],1.91% [at 30.8 µM]
same,activation,[3],9.45% [at 30.8 µM]
COC(=O)c1ccc2nc(C3CCCCC3)c(Cc3ccccc3C(F)(F)F)n2c1,Potency,[1],inactive
same,Potency,[2],inactive
same,Potency,[3],inactive
CCC(=O)N1N=C(c2cccs2)CC1c1ccc(C)cc1 (centres undefined),Potency,[1],inactive
same,Potency,[2],inactive
same,Potency,[3],inactive
CCCC(C(=O)Nc1ccc(S(=O)(=O)Nc2nccs2)cc1)c1ccccc1 (centres undefined),Potency,[1],inactive
same,"activity change, negative = inhibition",[2],-24.2% [at 30.8 µM]
same,activation,[3],8.61% [at 30.8 µM]
CCOC(=O)C1CCCN(c2c(C(=O)c3ccccc3)cnc3ccc(OC)cc23)C1 (centres undefined),activation,[4],"6.11% [at 17.1 µM, percent relative to cAMP agonist control]"
same,Potency,[5],inactive
same,"activity change, negative = inhibition",[2],19.5% [at 30.8 µM]
C/C(=N\N(Cc1ccccc1)c1ccccc1)c1ccncc1,activation,[4],"-6.71% [at 17.1 µM, percent relative to cAMP agonist control]"
same,Potency,[5],inactive
Cc1nc2c3cc(F)ccc3n(Cc3ccccc3F)c2s1,activation,[4],"1.97% [at 17.1 µM, percent relative to cAMP agonist control]"
same,Potency,[5],inactive
same,"activity change, negative = inhibition",[2],-7.48% [at 30.8 µM]
O=C(Nc1cccc(C(F)(F)F)c1)C1Cc2c(-c3ccccc3)ccnc2O1 (centres undefined),activation,[4],"3.96% [at 17.1 µM, percent relative to cAMP agonist control]"
same,Potency,[5],inactive
same,"activity change, negative = inhibition",[2],-3.59% [at 30.8 µM]
CC1=CC(=C(C#N)c2nc3ccccc3s2)C=C(C)N1Cc1ccco1,Potency,[4],inactive
same,Potency,[5],inactive
same,Potency,[2],inactive
CCOC(=O)C1Oc2ccccc2C(c2ccc(OC)cc2)=C1C(=O)OC (centres undefined),Potency,[1],inactive
same,Potency,[3],inactive
COc1ccc(OC)c(C2=CC(=O)C[C@H](c3ccc4c(c3)OCO4)C2)c1,activation,[4],"11.2% [at 17.1 µM, percent relative to cAMP agonist control]"
same,Potency,[5],inactive
same,"activity change, negative = inhibition",[2],-6.17% [at 30.8 µM]
COC(=O)c1ccc2nc(-c3ccc(C)cc3)c(Cc3cccc(F)c3)n2c1,Potency,[1],inactive
same,Potency,[3],inactive
Cc1ccc(C(=O)N(Cc2ccco2)Cc2sccc2C)cc1,Potency,[4],inactive
same,Potency,[5],inactive
same,Potency,[2],inactive
O=C(Nc1cc(S(=O)(=O)N2CCCCC2)ccc1O)c1ccccc1NS(=O)(=O)c1ccc(F)c(F)c1,Potency,[4],0.282 µM (active)
same,Potency,[5],inactive
same,"activity change, negative = inhibition",[2],-23% [at 30.8 µM]
N#C/C(=C\c1ccc(Sc2ccccc2)o1)c1nc2ccccc2[nH]1,Potency,[4],112 µM (active)
same,Potency,[5],inactive
same,Potency,[2],inactive
COc1ccc(CN(Cc2ccco2)C(=O)c2ccccc2F)cc1,Potency,[4],inactive
same,Potency,[5],inactive
same,Potency,[2],inactive
COc1ccc(C2Nc3ccccc3-c3cc(C)nn32)c(OC)c1 (centres undefined),Potency,[4],inactive
same,Potency,[5],inactive
same,Potency,[2],inactive
CCOC(=O)C1(C)C=C(Nc2ccc(C(N)=O)cc2)C(=O)N1c1ccccc1 (centres undefined),Potency,[4],inactive
same,Potency,[5],10.7 µM (active)
same,Potency,[2],inactive
CCC(=O)N(CCC(c1ccco1)C(C)C)Cc1ccccc1 (centres undefined),Potency,[1],inactive
same,Potency,[3],inactive
O=C1Nc2ccccc2N=C(c2ccccc2)c2ccccc21,Potency,[1],inactive
same,activation,[3],39.2% [at 30.8 µM]
COc1ccc2c(c1)C(SCC(=O)NCCc1ccc(Cl)cc1)CC(C)(C)O2 (centres undefined),activation,[4],"12.3% [at 17.1 µM, percent relative to cAMP agonist control]"
same,Potency,[5],inactive
same,"activity change, negative = inhibition",[2],8.95% [at 30.8 µM]
COc1ccc(S(=O)(=O)Nc2ccc(F)cc2)c(C)c1C,Potency,[4],inactive
same,Potency,[5],5.36 µM (active)
O=C(O)CCN1C(=O)/C(=C\c2cccc(OCC(=O)Nc3ccc(Cl)cc3)c2)SC1=S,Potency,[4],inactive
same,Potency,[5],inactive
same,Potency,[2],inactive
CCOC(=O)C1=C(C)NC(SC)=C(C#N)C1CC(C)C (centres undefined),Potency,[4],inactive
same,Potency,[5],inactive
Cc1cc(C)c(S(=O)(=O)Nc2ccc3c(c2)CCC3)c(C)c1,Potency,[1],inactive
same,Potency,[3],inactive
Oc1ccccc1N=Cc1c(O)ccc2ccccc12,activation,[4],"0% [at 17.1 µM, percent relative to cAMP agonist control]"
same,Potency,[5],inactive
same,"activity change, negative = inhibition",[2],-12% [at 30.8 µM]
O=C(CSc1ncnc2[nH]ncc12)Nc1cccc(Oc2ccccc2)c1,activation,[4],"10.9% [at 17.1 µM, percent relative to cAMP agonist control]"
same,Potency,[5],inactive
same,"activity change, negative = inhibition",[2],-9.96% [at 30.8 µM]
Cc1nc(C)c(-c2csc(Nc3ccc(C(=O)O)c(O)c3)n2)s1,Potency,[4],inactive
same,Potency,[5],inactive
same,Potency,[2],inactive
Cc1ccc(N2C(=O)c3ccccc3C2Nc2ccccc2F)nc1 (centres undefined),activation,[4],"11.4% [at 17.1 µM, percent relative to cAMP agonist control]"
same,Potency,[5],inactive
same,"activity change, negative = inhibition",[2],13.9% [at 30.8 µM]
Oc1ccc(NCc2cccc(OCc3ccc(F)cc3)c2)cc1,activation,[4],"10.4% [at 17.1 µM, percent relative to cAMP agonist control]"
same,Potency,[5],inactive
same,"activity change, negative = inhibition",[2],-11.4% [at 30.8 µM]
O=C(O)c1ccc(N/N=C/c2ccc(-c3ccc(Cl)cc3Cl)o2)cc1,Potency,[4],inactive
same,Potency,[5],inactive
same,Potency,[2],inactive
CCCC/C=C/[C@H](c1ccccc1)[C@H](CO)Cc1cccnc1,Potency,[1],inactive
same,Potency,[3],inactive
Cc1cc(=O)n(Cc2ccccc2)c2c1c(C)nn2C,Potency,[4],inactive
same,Potency,[5],inactive
same,Potency,[2],inactive
CCc1ccc(N=C2NC(=O)/C(=C/c3ccc(OCC(=O)O)c(OC)c3)S2)cc1,Potency,[4],inactive
same,Potency,[5],inactive
same,Potency,[2],inactive
O=C1N(Cc2ccccc2Cl)c2ccccc2C1(O)c1c[nH]c2ccccc12 (centres undefined),Potency,[4],inactive
same,Potency,[5],inactive
same,Potency,[2],inactive
COC(/C(=N/O)c1ccc(Cl)cc1)c1ccccc1 (centres undefined),activation,[4],"9.01% [at 17.1 µM, percent relative to cAMP agonist control]"
same,Potency,[5],inactive
same,"activity change, negative = inhibition",[2],-2% [at 30.8 µM]
O=C(c1ccccc1Br)N(Cc1ccccc1)c1ccccc1,activation,[4],"0.0919% [at 17.1 µM, percent relative to cAMP agonist control]"
same,Potency,[5],inactive
same,"activity change, negative = inhibition",[2],-1.15% [at 30.8 µM]
Oc1c(C(c2ccccc2)N2CCN(c3ccccc3)CC2)sc2nc(-c3ccco3)nn12 (centres undefined),Potency,[4],inactive
same,Potency,[5],inactive
same,Potency,[2],inactive
O=C(N/N=C/c1ccc(O)c(O)c1)C1c2ccccc2Oc2ccccc21,Potency,[4],inactive
same,Potency,[5],inactive
same,Potency,[2],inactive
COc1ccc2cc(-c3nc(Cl)c4c5c(sc4n3)CCCC5)c(=O)oc2c1,Potency,[4],inactive
same,Potency,[5],inactive
same,Potency,[2],inactive
CCOc1ccc(/C=C2\SC(=S)N(NS(=O)(=O)c3ccccc3)C2=O)cc1OC,Potency,[4],112 µM (active)
same,Potency,[5],37.9 µM (active)
same,Potency,[2],inactive
same,Potency,[3],inactive
C/C(=N\O)C(=O)OC1CC(C)CCC1C(C)C (centres undefined),Potency,[1],inactive
same,Potency,[3],inactive
CC(=O)N(CCC(c1ccco1)C(C)C)Cc1ccc(OC(C)C)cc1 (centres undefined),Potency,[1],inactive
same,Potency,[3],inactive
Nc1nc(N)c2c(ccc3c2ccn3Cc2cccc([N+](=O)[O-])c2)n1,Potency,[4],100 µM (active)
O=[N+]([O-])c1ccc(NS(=O)(=O)c2ccccc2)c(Cl)c1,Potency,[4],inactive
same,Potency,[5],inactive
same,Potency,[2],inactive
same,Potency,[3],inactive
O=C(O)CC/C(=C\c1ccc(N2CCCC2)c([N+](=O)[O-])c1)c1nc2ccccc2s1,Potency,[4],inactive
same,Potency,[5],inactive
same,Potency,[2],inactive
same,Potency,[3],inactive
Cc1cc2nc3c(=O)n(Cc4ccccc4)c(=O)[nH]c3nc2cc1N,Potency,[6],3.66 µM (active)
same,activation,[4],"16.2% [at 17.1 µM, percent relative to cAMP agonist control]"
same,Potency,[5],inactive
same,"activity change, negative = inhibition",[2],0.816% [at 30.8 µM]
CN(C)c1ccc(/C=C(/C(=O)c2ccc(Cl)cc2Cl)n2cncn2)cc1,Potency,[4],112 µM (active)
same,Potency,[2],inactive
same,Potency,[3],70.8 µM (active)
Cc1cc(Br)cn2c(Cc3ccsc3)c(-c3ccco3)nc12,activation,[4],"5.83% [at 17.1 µM, percent relative to cAMP agonist control]"
same,Potency,[5],inactive
same,"activity change, negative = inhibition",[2],4.94% [at 30.8 µM]
same,activation,[3],27.6% [at 30.8 µM]
O=c1oc2c3c(ccc2c2ccccc12)OCN(Cc1cccc(Cl)c1)C3,Potency,[4],inactive
same,Potency,[5],inactive
same,Potency,[2],inactive
same,Potency,[3],inactive
CCN(CC)C1=CC2=CC(=C(C#N)C#N)CCC2CC1 (centres undefined),Potency,[6],inactive
same,Potency,[4],112 µM (active)
same,Potency,[2],inactive
same,Potency,[3],25.1 µM (active)
CCOc1ccccc1CN(CCc1ccc2c(c1)OCO2)Cc1ccccn1,activation,[4],"11.2% [at 17.1 µM, percent relative to cAMP agonist control]"
same,"activity change, negative = inhibition",[2],2.25% [at 30.8 µM]
